Measurements taken from PubChem BioAssay (NCATS).
Records with an inconclusive call do not appear. Active and inactive are the calls of the source. Calls come from the whole dose curve; as a rule, active = well fitted curve in the direction sought with a large enough effect; inconclusive = small, poorly fitted or top-dose-only effect, or another doubt; inactive = no such curve, though single readings can be large; an effect the other way counts as inactive or inconclusive. Residues, ends and D or L forms follow the SMILES beside them.

Legend:
[1] = BET inhibitor-based combinations targeting novel dependencies in MECOM-rearranged (r) AML: MV-4-11 cell line (AID 2202233); note: nearly all actives have a fitted effect of over 45% in size
Procedure, shortened: (§1)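 Each compound is tested in an 11-point concentration series against 500 seeded cells/well for 48 hr. The luminescent viability signal is normalized to DMSO and blank wells, then reduced to AUC and a cell-line-centred Z-AUC.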

[2] = BET inhibitor-based combinations targeting novel dependencies in MECOM-rearranged (r) AML: HNT-34 cell line (AID 2202234); note: nearly all actives have a fitted effect of over 35% in size
Procedure, shortened: as §1

[3] = BET inhibitor-based combinations targeting novel dependencies in MECOM-rearranged (r) AML: UCSD-AML1 cell line (AID 2202235); note: nearly all actives have a fitted effect of over 40% in size
Procedure, shortened: as §1

[4] = BET inhibitor-based combinations targeting novel dependencies in MECOM-rearranged (r) AML: AML-191 cell line (AID 2202236; note: nearly all actives have a fitted effect of over 35% in size)
Procedure, shortened: (§2)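 A 48 hr incubation preceded viability reading by CellTiter-Glo, with 15 min room-temperature development. Dose series had 11 points; normalization used DMSO and empty wells; AUC was computed and mean-centered per line as Z-AUC.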

[5] = BET inhibitor-based combinations targeting novel dependencies in MECOM-rearranged (r) AML: AML-194 cell line (AID 2202237; note: nearly all actives have a fitted effect of over 40% in size)
Procedure, shortened: as §2
Potency is the fitted concentration of half-maximal effect.

| Structure (SMILES) | Potency [1] | Potency [2] | Potency [3] | Potency [4] | Potency [5] |
| --- | --- | --- | --- | --- | --- |
| C[C@@H](O)[C@@H](C)Oc1nc(Nc2ccc(S(=N)(=O)C3CC3)cc2)ncc1C(F)(F)F (stereo partly drawn) | 14.8 µM (active) | 16.6 µM (active) | 20.9 µM (active) | 18.6 µM (active) | 16.6 µM (active) |
| Cc1ccc(-n2nc(C(C)(C)C)cc2NC(=O)NCc2cc(F)ccc2Oc2ccc3c(cnn3CCO)c2)cc1 | 18.6 µM (active) | 0.296 µM (active) |  | 18.6 µM (active) | 16.6 µM (active) |
| COc1cc(OCc2cccc(-c3ccccc3)c2C)cc(OC)c1CN1CCCC[C@H]1C(=O)O | 20.9 µM (active) |  | inactive |  |  |
| CONC(=O)Nc1ccc(-c2sc3c(c2CN(C)C)c(=O)n(-c2ccc(OC)nn2)c(=O)n3Cc2c(F)cccc2F)cc1 | inactive | inactive |  |  | inactive |
| Cn1ncc(NC(=O)c2nc(-c3c(F)cccc3F)sc2N)c1N1CC[C@@H](N)[C@H](F)CC1 | 2.63 µM (active) |  | 0.0934 µM (active) |  |  |
| O=C(Nc1ccc(OC(F)(F)Cl)cc1)c1cnc(N2CC[C@@H](O)C2)c(-c2ccn[nH]2)c1 | 20.9 µM (active) | 0.0105 µM (active) | inactive |  | 18.6 µM (active) |
| CC1=C2C[C@H]3[C@@H](CC[C@@H]4C[C@H](NS(C)(=O)=O)CC[C@@]43C)[C@@H]2CC[C@@]2(C1)O[C@@H]1C[C@H](C)CN[C@H]1[C@H]2C | 16.6 µM (active) | 16.6 µM (active) |  |  | 23.5 µM (active) |
| Cc1ccc(-c2ccc(C)cn2)nc1 | inactive |  | inactive |  |  |
| Cc1c(-c2c(-c3ccc(F)o3)sc3ncnc(O[C@@H](Cc4ccccc4OCc4ccnn4CC(F)(F)F)C(=O)O)c23)ccc(OCCN2CCN(C)CC2)c1Cl | 0.0235 µM (active) | 0.332 µM (active) | 1.32 µM (active) | 5.25 µM (active) | 4.68 µM (active) |
| CC[C@@]1(O)C[C@H](O[C@H]2C[C@H](N(C)C)[C@H](O[C@H]3C[C@H](O)[C@H](O[C@H]4CCC(=O)[C@H](C)O4)[C@H](C)O3)[C@H](C)O2)c2c(cc3c(c2O)C(=O)c2c(O)cccc2C3=O)[C@@H]1C(=O)OC | 0.742 µM (active) | 3.32 µM (active) | 2.35 µM (active) | 2.95 µM (active) | 3.72 µM (active) |
| CC(C)(O)CC[C@@H](O)[C@](C)(O)[C@H]1CC[C@@]2(O)C3=CC(=O)[C@@H]4C[C@@H](O)[C@@H](O)C[C@]4(C)[C@H]3CC[C@]12C | inactive | inactive |  | inactive | inactive |
| [2H]c1nc(C)nc([2H])c1-c1cc(NC[C@@H](C)c2cccc3c(C(=O)NC)ccnc23)ncn1 | inactive |  | inactive |  |  |
| C[C@@H]1CC[C@@]2(OC1)OC1CC3C4CC=C5CC(O)CCC5(C)C4CCC3(C)C1[C@@H]2C (stereo partly drawn) | inactive |  | inactive |  |  |
| CC(C)(C)C[C@H]1N[C@@H](C(=O)NC2CCC(O)CC2)[C@H](c2cccc(Cl)c2F)[C@@]12C(=O)Nc1cc(Cl)ccc12 (stereo partly drawn) | 0.742 µM (active) | 0.934 µM (active) | 1.66 µM (active) | 2.35 µM (active) | 3.32 µM (active) |
| COc1ccc(Cl)cc1-c1cc(=O)[nH]c(=S)n1CC(N)=O | inactive | inactive | inactive |  | inactive |
| N[C@@H](CCC(=O)O)C(=O)N[C@@H](Cc1c[nH]c2ccccc12)C(=O)O (H-Glu-Trp-OH) | inactive | inactive | inactive |  | inactive |
| Cc1ccc(Nc2cc(N[C@@H]3CCCC[C@@H]3N)nnc2C(N)=O)nc1C | 3.72 µM (active) | 16.6 µM (active) |  | 18.6 µM (active) | 20.9 µM (active) |
| C=C1C[C@H]2C=Nc3cc(OCCCOc4cc5c(cc4OC)C(=O)N4CC(=C)C[C@H]4C=N5)c(OC)cc3C(=O)N2C1 |  |  | inactive |  | 0.0015 µM (active) |
| CCCCOc1ccc(CC(=O)NO)cc1 |  | 20.9 µM (active) |  |  | 23.5 µM (active) |
| C=CC(=O)N1CC(N2CCN(C(=O)CNc3cc(C4(C)CC4)c(Cl)cc3O)CC2)C1 |  |  | inactive |  | inactive |
| CCc1cnn2c(NCc3ccc[n+]([O-])c3)cc(N3CCCC[C@H]3CCO)nc12 |  |  | 0.0235 µM (active) |  | 0.0372 µM (active) |
| CNC(=O)c1ccc(N2C(=S)N(c3ccc(C#N)c(C(F)(F)F)c3)C(=O)C2(C)C)cc1F | 18.6 µM (active) |  | inactive | inactive | inactive |
| CO[C@H]1C[C@@H]2CC[C@@H](C)[C@@](O)(O2)C(=O)C(=O)N2CCCC[C@@H]2C(=O)O[C@H]([C@@H](C)C[C@@H]2CC[C@H](O)[C@H](OC)C2)CC(=O)[C@H](C)C=C(C)[C@@H](O)[C@@H](OC)C(=O)[C@H](C)C[C@H](C)C=CC=CC=C1C |  |  | 0.0017 µM (active) |  |  |
